From PubChem BioAssay (EPA / NIEHS) come the findings set out here.

The test can be described thus: CCTE_Deisenroth_DEVTOX-GLR_Pluri_CellCount: Viability Assessment in CCTE's DevTox GLR-Pluri Assay Evaluation of Total Cell Counts, Deisenroth Lab (AID 2284430). In short, it runs like this: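 Cytotoxicity readout: fluorescent nuclei counts by high-content imaging, expressed as percent change relative to 0.2% DMSO. Human RUES2-GLR pluripotent line differentiated 48 h, dosed twice at 24-h intervals across 1 nM - 200 uM (10 points).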

The structures appear in SMILES notation. Activity calls are given as the source filed them. How the source made its calls: active means hit-call score of the fitted dose curve at least 0.9, where 1 is the maximum; inactive means score below 0.9.

For the compound `NC(=O)c1ccc(N)nc1`, the result was inactive.
